This note sets out measurements from PubChem BioAssay (NCATS).

Results filed as inconclusive are left out. Calls of active or inactive are those of the source. Calls come from the whole dose curve; as a rule, active = well fitted activation curve with a large enough effect in the repeat runs; inconclusive = weak or mixed curves; inactive = flat fitted curve, though single readings scatter.
Potency is the fitted concentration of half-maximal effect.

The assay can be described thus: qHTS assay for small molecule agonists of the antioxidant response element (ARE) signaling pathway measured by Nrf2-dependant transcriptional activity (AID 720636). For activation: % of control where 0% means no effect. The settings on record: ARE-luc HepG2, Nrf2 luciferase reporter, 16 h; series mostly up to 92.4 µM; activation: at the top concentration. An excerpt: National Center for Advancing Translational Sciences [NCATS] NIH Chemical Genomics Center [NCGC] U.S. Environmental Protection Agency [EPA] National Institutes of Environmental Health Sciences [NIEHS] National Toxicology Program [NTP] Assay Overview: The antioxidant response element (ARE) signaling pathway plays an important role in the cellular anti-oxidant defense. Exposure to stressors which are exogenous like ionizing radiations, chemicals, U-V light, and endogenous like cell signaling, metabolic processes or inflammation, reactive oxygen species (ROS), can induce oxidative stress in the cells. Oxidative stress has been implicated in the pathogenesis of a variety of diseases ranging from cancer to neurodegeneration. ARE-luc HepG2 cell line (Simmons et al., Current Chemical Genomics, 5:1-12, 2011) has been used for identifying the chemicals that induce oxidative stress. The cell line has an Nrf2-responsive luciferase reporter gene that has been engineered to measure Nrf2-dependant transcriptional activity.
Assay Protocol Summary: For measuring ARE induction; 2,000 ARE-luc HepG2 cells in 5 uL of assay medium containing 1% dialyzed FBS per well were dispensed into white wall/solid bottom 1536-well plates using a Flying Reagent Dispenser (FRD) (Aurora Discovery). The assay plates were incubated for 6 hr at 37 C to allow cell attachment to the well bottom, followed by the transfer of 23 nL compound or DMSO vehicle by a pin tool (Kalypsys). The plates were incubated for 16 hr at 37 C and 5% CO2, followed by the addition of 5 uL of ONE-GloTM luciferase reagent (Promega) into each well using FRD. After 30 min room temperature incubation, plates were read on a ViewLux plate reader (PerkinElmer).
A general note: In qHTS, concentration-response curves come from the screen itself.
`CCOP(=O)(OCC)Oc1cc(C)nc(C(C)C)n1`: the “activation” value was -0.651% (inactive).
The same measure, in the same setting: with `CCC(C)c1cc([N+](=O)[O-])cc([N+](=O)[O-])c1O` (stereo not given) the figure was -1.94% (inactive).
As for `ClC1=C(Cl)C2(Cl)C3C(Cl)C(Cl)CC3C1(Cl)C2(Cl)Cl` (stereo not given), the “activation” value was 1.62% (inactive).
Take `CCNC(=O)NC(=O)/C(C#N)=N/OC`: the “activation” value is 0.454% (inactive).
In the case of `CCC[CH2][Sn]([Cl])([Cl])[CH2]CCC`, the “activation” value is -5.91% (inactive).
The same measure, in the same setting: for `CCOP(=O)(OCC)SCSP(=S)(OCC)OCC` the value was 0.3% (inactive); for `ClC1=C(Cl)C2(Cl)C3C4OC4C(Cl)C3C1(Cl)C2(Cl)Cl` (stereo not given), -0.104% (inactive).
Consider `c1ccc2c(c1)[nH]c1ccccc12`, for which the “activation” value was -0.112% (inactive).
Regarding `CCOP(=S)(OCC)SCn1nnc2ccccc2c1=O`, the “activation” value is -0.325% (inactive).
Regarding `Brc1c(Br)c(Br)c(Br)c(Br)c1Br`, the “activation” value was -0.13% (inactive).
In the case of `CC1(c2ccc(Oc3ccccc3)cc2)OC(=O)N(Nc2ccccc2)C1=O` (stereo not given), the “activation” value was -3.29% (inactive).
The same measure, in the same setting: with `CCOP(=O)(O)C(N)=O` the figure was 0.0986% (inactive); with `CCCCCCCCCCCCN(C)C`, -0.0412% (inactive); with `CC1(C)CN=C(NN=C(/C=C/c2ccc(C(F)(F)F)cc2)/C=C/c2ccc(C(F)(F)F)cc2)NC1`, -3.33% (inactive).
On the same count and under the same terms, with `CS(=O)(=O)NC(=O)c1cc(Oc2ccc(C(F)(F)F)cc2Cl)ccc1[N+](=O)[O-]` the figure was -0.0266% (inactive); with `CC(C)=C[C@@H]1[C@@H](C(=O)OCN2C(=O)C3=C(CCCC3)C2=O)C1(C)C`, 1.9% (inactive); with `CC(C)N(C(=O)SCC(Cl)=C(Cl)Cl)C(C)C`, -1.37% (inactive).
On to `c1ccc2cc3c(ccc4ccccc43)cc2c1`, for which the Potency was 30.6 µM (active).
For `CC(C)(C)[C@@H](O)/C(=C\c1ccc(Cl)cc1Cl)n1cncn1`, the “activation” value was -3.57% (inactive).
Regarding `CCOP(=O)(OCC)OC(Cl)C(Cl)(Cl)Cl` (stereo not given), the “activation” value was -0.473% (inactive).
Same read-out and setting: with `CCCCOC(=O)c1ccccc1C(=O)O` the figure was -1.26% (inactive).
As for `COc1nc(C)nc(NC(=O)NS(=O)(=O)c2ccccc2CCC(F)(F)F)n1`, the “activation” value was 0.0298% (inactive).
`CNC(=O)Oc1ccc(N(C)C)c(C)c1`: the “activation” value was 2.93% (inactive).
Regarding `CC(=O)[O-].CC(=O)[O-].O.O.[Cd+2]`, the Potency was 0.841 µM (active).
Regarding `O=C(O)[C@@H]1[C@H](C(=O)O)[C@@]2(Cl)C(Cl)=C(Cl)[C@]1(Cl)C2(Cl)Cl`, the “activation” value is -0.138% (inactive).
On the same count and under the same terms, for `COc1nc(C)nc(NC(=O)NS(=O)(=O)c2ccccc2Cl)n1` the value was -0.923% (inactive); for `CC(C)(C)c1ccc(CSc2cnn(C(C)(C)C)c(=O)c2Cl)cc1`, -0.646% (inactive).
`CCNc1nc(NC(C)C)nc(SC)n1`: the “activation” value was -0.413% (inactive).
With `CS(=O)(=O)c1cc(C(F)(F)F)ccc1C(=O)c1cnoc1C1CC1`, the “activation” value is -0.875% (inactive).
Turning to `CCCN(CC)CC1COC2(CCC(C(C)(C)C)CC2)O1` (stereo not given), the “activation” value was -0.0078% (inactive).
On the same count and under the same terms, with `CCC/C(=N\OCC)C1=C(O)CC(CC(C)SCC)CC1=O` (stereo not given) the figure was 0.956% (inactive); with `Cn1c(-c2ccccc2)cc(-c2ccccc2)[n+]1C`, -0.905% (inactive).
As to `COc1ccc(-c2ccccc2)cc1NNC(=O)OC(C)C`, the “activation” value is 2.32% (inactive).
As for `CCOS(=O)(=O)OCC`, the “activation” value was -0.171% (inactive).
Regarding `CC/C(=C(\c1ccccc1)c1ccc(OCCN(C)C)cc1)c1ccc(O)cc1`, the “activation” value is -4.95% (inactive).
Consider `CCC[CH2][Sn](=[O])[CH2]CCC`, for which the “activation” value is -0.364% (inactive).
Take `CC(C)[C@@H](Nc1ccc(C(F)(F)F)cc1Cl)C(=O)OC(C#N)c1cccc(Oc2ccccc2)c1` (stereo not given in full): the “activation” value is 0.179% (inactive).
Consider `N#Cc1cc(Br)c(O)c(Br)c1`, for which the “activation” value is -0.302% (inactive).
As for `CC(C)Oc1cc(-n2nc(C(C)(C)C)oc2=O)c(Cl)cc1Cl`, the “activation” value is 0.541% (inactive).
`CCCCCCCCCCCCC1=C(OC(C)=O)C(=O)c2ccccc2C1=O`: the “activation” value is 0.676% (inactive).
